Measurements taken from paper PMC5540273 (PLoS ONE, 2017).

System: SGK
Settings: concentration: 1 μM, replicates: in singlicate; n = 1
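Note: KINOMEscan kinase panel screen.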

| SMILES | %Inh |
| --- | --- |
| Cc1cccc(-c2nc(-c3ccc(S(C)(=O)=O)cc3)sc2-c2ccncc2)c1 | 0% |
| CN1c2ccc(CNc3ccc(F)cc3)cc2-c2c(cnn2C)S1(=O)=O | 0% |
| O=C1Cc2cc(Nc3nc(NCc4cccc(S(=O)(=O)C(F)(F)F)c4)ncc3C(F)(F)F)ccc2N1 | 10% |
| COc1cc2c(cc1OC[C@@H](O)CO)ncc1c3ccc(C#N)cc3[nH]c21 | 47% |
| COc1ccc(S(=O)(=O)NC2CCN(c3cc(C)nc(Nc4cccc(C#N)c4)n3)CC2)cc1.O=C(O)C(F)(F)F [GSK1653539] | 0% |
| [2H]C([2H])(c1cccc(C(F)(F)F)c1C)n1ccn2c(=O)nc(N3CCOCC3)cc12 [GSK2336394] | 0% |
| Cc1cccc(-c2nc(Nc3ccc4ncsc4c3)c3ccccc3n2)n1 [GW867588] | 5% |
| COc1cc2ncn(-c3cc(OCc4sccc4Cl)c(C(N)=O)s3)c2cc1OC [GSK448459] | 0% |
| CCc1ccnc(/C=C/c2n[nH]c3cc(Sc4ccccc4C(=O)NC)ccc23)c1 | 0% |
| C[C@@H](Oc1cc(-n2cnc3ccc(NC(=O)NC(C)(C)C)cc32)sc1C(N)=O)c1ccccc1Cl [GSK346294] | 0% |
| COc1cc2c(cc1OCCN1CCN(C)CC1)ncc1c3ccc(C#N)cc3[nH]c21 | 78% |
| COCCNC(=O)c1ccc(-c2cc(C(=O)NC3CC3)cc(F)c2C)cc1 [GW868318] | 36% |
| COc1cc(Nc2nccc(N3CCC(NC(=O)c4cccc(NC(C)=O)c4)C3)n2)cc(OC)c1OC (stereo not shown) [GSK1379754] | 0% |
| CN1c2ccc(NCc3ccc(F)cc3)cc2-c2c(cnn2C)S1(=O)=O | 5% |
| Cc1nnc(-c2ccc3ncc(-c4ccc(S(C)=O)cc4)n3c2)o1 (stereo not shown) | 0% |
| O=C(NCCCN1CCOCC1)c1cccc(Nc2nccc(Nc3ccc(Oc4ccccc4)cc3)n2)c1 [GW663929] | 1% |
| Cc1cccc(Cn2ccn3c(=O)cc(N4CCOCC4)nc23)c1 [GSK2297542] | 0% |
| Nc1nc(-c2ccc3c(N)n[nH]c3c2)cc(N2CCCC2)n1 [GSK2227430] | 0% |

| SMILES | %Inh |
| --- | --- |
| Fc1ccc(-c2ncn(CCCN3CCOCC3)c2-c2cccnc2)cc1 [SB-211743] | 39% |
| O=C(NOCC1CC1)c1ccc(F)c(F)c1Nc1ccc(I)cc1Cl | 0% |
| NS(=O)(=O)c1cccc(-c2ccc3ncc(N4CCOCC4)nc3c2)c1 [GSK1535721] | 9% |
| Cn1ccc2ncnc(Oc3ccc(NC(=O)Nc4ccncc4)c(Cl)c3)c21 | 0% |
| NS(=O)(=O)c1cccc(-c2ccc3nccc(-c4cccc(S(N)(=O)=O)c4)c3c2)c1 [GW867253] | 9% |
| CCc1nc(-c2cccc(C)c2)c(-c2ccnc(NCc3ccccc3)c2)s1 | 2% |
| O=C(Nc1cccc(-c2nn3ncccc3c2-c2ccnc(Nc3cccc(C(F)(F)F)c3)n2)c1)c1c(F)cccc1F [GSK299495] | 1% |
| O=c1cc(N2CCOCC2)nc2n(Cc3cccc(F)c3)ccn12 [GSK2297430] | 0% |
| O=C1NC(=O)C(N2CCc3ccccc32)=C1c1cccc(Cl)c1 [SB-408010] | 0% |
| Cl.Oc1cccc(Nc2ccnc3cc(-c4ccncc4)ccc23)c1 [GW494601] | 12% |
| COc1ccc(COc2cc(-n3cnc4ccccc43)sc2C(N)=O)cc1 [GSK1024304] | 0% |
| COc1ccc(Nc2ncc(C#N)c(Nc3ccccc3C(N)=O)n2)cc1N1CCN(C)CC1.Cl [GSK1558669] | 87% |
| Cc1cn2c(=O)cc(N3CCOCC3)nc2n1Cc1cccc(Cl)c1Cl [GSK2334006] | 0% |
| N#Cc1c(N2CCOCC2)sc(-c2ccn[nH]2)c1-c1ccc(Cl)cc1 | 23% |
| N#Cc1ccc(-c2cc(-c3c[nH]nc3-c3ccccn3)ccn2)cc1 [GW693028] | 0% |
| Cc1nnc(-c2ccc3occ(-c4ccc(C(C)O)cc4)c3c2)o1 (stereo not shown) | 1% |
| Cc1c(Cn2c(C)nn3c(=O)cc(N4CCOC(C)C4)nc23)cccc1C(F)(F)F (stereo not shown) [GSK2344444] | 9% |

System: SIK2
Settings: concentration: 1 μM, replicates: in singlicate; n = 1

| SMILES | %Inh |
| --- | --- |
| Cc1cccc(-c2nc(-c3ccc(S(C)(=O)=O)cc3)sc2-c2ccncc2)c1 | 0% |
| CN1c2ccc(CNc3ccc(F)cc3)cc2-c2c(cnn2C)S1(=O)=O | 0% |
| O=C1Cc2cc(Nc3nc(NCc4cccc(S(=O)(=O)C(F)(F)F)c4)ncc3C(F)(F)F)ccc2N1 | 0% |
| COc1cc2c(cc1OC[C@@H](O)CO)ncc1c3ccc(C#N)cc3[nH]c21 | 65% |
| COc1ccc(S(=O)(=O)NC2CCN(c3cc(C)nc(Nc4cccc(C#N)c4)n3)CC2)cc1.O=C(O)C(F)(F)F [GSK1653539] | 0% |
| [2H]C([2H])(c1cccc(C(F)(F)F)c1C)n1ccn2c(=O)nc(N3CCOCC3)cc12 [GSK2336394] | 0% |
| Cc1cccc(-c2nc(Nc3ccc4ncsc4c3)c3ccccc3n2)n1 [GW867588] | 0% |
| COc1cc2ncn(-c3cc(OCc4sccc4Cl)c(C(N)=O)s3)c2cc1OC [GSK448459] | 13% |
| CCc1ccnc(/C=C/c2n[nH]c3cc(Sc4ccccc4C(=O)NC)ccc23)c1 | 0% |
| C[C@@H](Oc1cc(-n2cnc3ccc(NC(=O)NC(C)(C)C)cc32)sc1C(N)=O)c1ccccc1Cl [GSK346294] | 0% |
| COc1cc2c(cc1OCCN1CCN(C)CC1)ncc1c3ccc(C#N)cc3[nH]c21 | 88% |
| COCCNC(=O)c1ccc(-c2cc(C(=O)NC3CC3)cc(F)c2C)cc1 [GW868318] | 0% |
| COc1cc(Nc2nccc(N3CCC(NC(=O)c4cccc(NC(C)=O)c4)C3)n2)cc(OC)c1OC (stereo not shown) [GSK1379754] | 12% |
| CN1c2ccc(NCc3ccc(F)cc3)cc2-c2c(cnn2C)S1(=O)=O | 11% |
| Cc1nnc(-c2ccc3ncc(-c4ccc(S(C)=O)cc4)n3c2)o1 (stereo not shown) | 0% |
| O=C(NCCCN1CCOCC1)c1cccc(Nc2nccc(Nc3ccc(Oc4ccccc4)cc3)n2)c1 [GW663929] | 12% |
| Cc1cccc(Cn2ccn3c(=O)cc(N4CCOCC4)nc23)c1 [GSK2297542] | 0% |
| Nc1nc(-c2ccc3c(N)n[nH]c3c2)cc(N2CCCC2)n1 [GSK2227430] | 0% |

| SMILES | %Inh |
| --- | --- |
| Fc1ccc(-c2ncn(CCCN3CCOCC3)c2-c2cccnc2)cc1 [SB-211743] | 5% |
| O=C(NOCC1CC1)c1ccc(F)c(F)c1Nc1ccc(I)cc1Cl | 0% |
| NS(=O)(=O)c1cccc(-c2ccc3ncc(N4CCOCC4)nc3c2)c1 [GSK1535721] | 0% |
| Cn1ccc2ncnc(Oc3ccc(NC(=O)Nc4ccncc4)c(Cl)c3)c21 | 0% |
| NS(=O)(=O)c1cccc(-c2ccc3nccc(-c4cccc(S(N)(=O)=O)c4)c3c2)c1 [GW867253] | 1% |
| CCc1nc(-c2cccc(C)c2)c(-c2ccnc(NCc3ccccc3)c2)s1 | 10% |
| O=C(Nc1cccc(-c2nn3ncccc3c2-c2ccnc(Nc3cccc(C(F)(F)F)c3)n2)c1)c1c(F)cccc1F [GSK299495] | 0% |
| O=c1cc(N2CCOCC2)nc2n(Cc3cccc(F)c3)ccn12 [GSK2297430] | 2% |
| O=C1NC(=O)C(N2CCc3ccccc32)=C1c1cccc(Cl)c1 [SB-408010] | 0% |
| Cl.Oc1cccc(Nc2ccnc3cc(-c4ccncc4)ccc23)c1 [GW494601] | 69% |
| COc1ccc(COc2cc(-n3cnc4ccccc43)sc2C(N)=O)cc1 [GSK1024304] | 0% |
| COc1ccc(Nc2ncc(C#N)c(Nc3ccccc3C(N)=O)n2)cc1N1CCN(C)CC1.Cl [GSK1558669] | 96.4% |
| Cc1cn2c(=O)cc(N3CCOCC3)nc2n1Cc1cccc(Cl)c1Cl [GSK2334006] | 3% |
| N#Cc1c(N2CCOCC2)sc(-c2ccn[nH]2)c1-c1ccc(Cl)cc1 | 4% |
| N#Cc1ccc(-c2cc(-c3c[nH]nc3-c3ccccn3)ccn2)cc1 [GW693028] | 0% |
| Cc1nnc(-c2ccc3occ(-c4ccc(C(C)O)cc4)c3c2)o1 (stereo not shown) | 18% |
| Cc1c(Cn2c(C)nn3c(=O)cc(N4CCOC(C)C4)nc23)cccc1C(F)(F)F (stereo not shown) [GSK2344444] | 0% |
